# Assay results published in ChEMBL document CHEMBL4513216, “Probing the Open Global Health Chemical Diversity Library for Multistage-Active Starting Points for Next-Generation Antimalarials” (ACS Infect Dis, 2020).
# Out of some 69,000 compounds screened, about 8,600 (12%) showed an effect of 50% or more. The sample as a whole holds a higher share of strong results than the screen did.
# Test system: Plasmodium berghei
# Test: Screen against P. berghei liver stage (PbLuc), transformed with Luciferase, at 10uM
# Format: functional, HepG2
# Conditions: tested at 10 uM
row,Structure (SMILES),INHIBITION
1,COCc1ccc(C(=O)N2CC[C@@](O)(COC)C(C)(C)C2)o1,-26.2%
2,CCc1csc(C2CCCN(C(=O)c3cnn(CC)c3)C2)n1 (stereo not drawn),-19.7%
3,Cc1cccc2c1cnn2CCCNC(=O)c1ccnn1C,35%
4,Cc1ccc(OCC(=O)NS(=O)(=O)c2c(C)noc2C)cc1C,6.14%
5,CC[C@@H]1N(Cc2ccc(C)o2)CCC[C@]12CCC(=O)N2CCOC,29.3%
6,CC(Cc1cccc(Cl)c1)NC(=O)Nc1cnn(CC(N)=O)c1 (stereo not drawn),-11.4%
7,Cc1cnn(CC2CCCN2Cc2noc(C(C)(C)C)n2)c1 (stereo not drawn),-9.37%
8,Cc1ccc(C)c(OCC(O)Cn2ncc3cnn(C)c(=O)c32)c1 (stereo not drawn),-28.9%
9,Cc1cccc(-c2nccnc2C2CCCN(C)C2)c1C (stereo not drawn),35.2%
10,CC1CCCN(CCNC(=O)c2ccn(-c3ccc(F)cc3)n2)C1 (stereo not drawn),3.15%
11,O=C(O)[C@]12CCCN(Cc3ccsc3)C[C@H]1CN(c1ncccn1)C2,-10.3%
12,O=C1c2cc(Br)cc(Br)c2OCC1(CN1CCCC1)CN1CCCC1,59%
13,COCC(=O)NCCCn1nc2ccccn2c1=O,19.7%
14,Cc1cc(=O)c(C(=O)N2CCC(C(O)Cc3ccccc3)CC2)c(C)[nH]1 (stereo not drawn),35.8%
15,COc1ccc(Oc2ccc(C(F)(F)F)cn2)cc1CN1CCCC1,63.7%
16,CC(C)NC(=O)N(Cc1cc(O)nc2ccccc12)C(C)C,-10.3%
17,Cc1cccc(CN2C[C@@H]3OCCN(S(=O)(=O)N(C)C)[C@@H]3C2)n1,54.1%
18,CC(C)Cc1cc(C(=O)N2CCC(Oc3cccnc3)CC2)n(C)n1,5.11%
19,CC(=O)N1C[C@H]2CCCN(Cc3ccc(C)o3)[C@H]2C1,-3.58%
20,Cc1ccccc1CC(=O)N1C[C@@H]2COC[C@]2(CN(C)C)C1,20.5%
21,CS(=O)(=O)N1C[C@H]2CCCN(Cc3ccsc3)[C@H]2C1,21.6%
22,CN(C)C(=O)c1ccc(C2CCCN2C(=O)c2cccc3c2OCC3)s1 (stereo not drawn),81.1%
23,CC(O)CNC(=O)Nc1ccc(Br)cc1Br (stereo not drawn),29.1%
24,CN1CCN([C@@H]2CCN(C3CCOC3)[C@H]2Cc2cnn(C)c2)CC1 (stereo partly drawn),24.9%
25,CCn1ncc2c1CCCC2NCc1ccc(C)s1 (stereo not drawn),-21.9%
26,Fc1cnc(N2CCCC3(CN(Cc4ccccc4)CCO3)C2)nc1 (stereo not drawn),-15.3%
27,Cn1cccc1-c1nnc(C2(c3ccc4c(c3)OCO4)CCOCC2)o1,41.8%

row,Structure (SMILES),INHIBITION
1,CCOc1ccc(C(F)(F)F)cc1NCc1nc(C)c(C)o1,65.6%
2,C[C@H]1CN(C(=O)c2cscn2)C[C@@]12CCN(c1ccsc1)C2=O,47.4%
3,Cc1nccn1CCC1CCNCC1,39.6%
4,Cc1ccc(CNCc2nnc3n2CC(C(F)(F)F)CC3)o1 (stereo not drawn),65.9%
5,Fc1cccc(-c2cccc(N3CCC(NC4CCCOC4)CC3)c2)c1 (stereo not drawn),46.5%
6,CCn1nc(C)c(CCNC(=O)c2cccc(-n3cccn3)c2)c1C,72.5%
7,Cc1cnc(NC(=O)N2CCCCCC2)s1,-9.54%
8,CC(=O)N1N=C(c2cccs2)OC1C(=O)Nc1ccc(C(C)C)cc1 (stereo not drawn),6.55%
9,Cc1cnc(N2CCOC(C(=O)NCc3ccccc3)C2)s1 (stereo not drawn),12.8%
10,COc1cccc(CSc2nnc(C)n2CC(N)=O)c1,-15.1%
11,CCCSCC(=O)N1C[C@H]2CC[C@@H](C1)N(Cc1ccccn1)C2=O,35.9%
12,O=C(c1ncncc1Cl)N1CCC2(CCCC2)CC1,43.1%
13,Cc1cnn(CCNCC(=O)NCc2ccccc2)c1,18.4%
14,Cc1nc(CNc2ccccc2CCC(F)(F)F)cs1,-13.6%
15,Cn1ccnc1CN1CC[C@@H](NS(C)(=O)=O)[C@@H]1Cc1ccccc1,45.1%
16,CN1CC[C@H](c2nnc(Cc3c[nH]c4ccccc34)o2)C1,24.9%
17,CCC(C(=O)N(Cc1ccccc1OC)C1CC1)n1cccn1 (stereo not drawn),61%
18,COCCn1ccc2cc(C(=O)NC3CCOC(C)(C)C3)ccc21 (stereo not drawn),-16.5%
19,CN1CCCN(c2nccc(-c3cncnc3C3CCCCC3)n2)CC1,50.1%
20,CCN(Cc1c(C)nn(CC)c1C)S(=O)(=O)c1cn(C)nc1C,8.49%
21,CN(C)c1nccc(C2CN(S(C)(=O)=O)C2)n1,20.2%
22,Cc1nonc1CC(=O)N1CCC2(CCCN(C3CCOCC3)C2=O)C1 (stereo not drawn),-41.8%
23,COc1ccccc1N1CCC(CNCc2cccc(OC)c2OC)C1 (stereo not drawn),59.4%
24,Cc1ccc(F)c(-n2nnc(C(=O)O)c2-c2ccncc2)c1,7.9%
25,CNC(=O)c1cccc(CCNC(=O)N2CCc3ccccc3C2)c1,3.73%
26,CNC(=O)c1nc2c(s1)CCN(C(=O)c1ccccc1)CC2,1.9%
